Results filed as inconclusive are left out. Activity calls are given as the source filed them. Unless noted, calls follow the shape of the dose curve; as a rule, active = well fitted curve in the direction sought with a large enough effect in the repeat runs; inconclusive = weak or mixed curves; inactive = no such curve, though single readings can be large; an effect the other way counts as inactive or inconclusive.
Experiments:
[1] = qHTS assay to identify aromatase inhibitors - cell viability counter screen (AID 743084);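 also: cells stimulated with testosterone during compound exposure; nearly all actives have a fitted effect of over 55% in size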
[2] = target: Aryl hydrocarbon receptor (Homo sapiens) (UniProt P35869); experiment: qHTS assay to identify small molecule that activate the aryl hydrocarbon receptor (AhR) signaling pathway (AID 743085);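 also: HG2L7.5c1 human HepG2 liver cells with stably integrated DRE-driven firefly reporter; series mostly up to about 70 µM; nearly all actives have a fitted effect of over 15% in size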
Sequence of Aryl hydrocarbon receptor (Homo sapiens) (P35869 whole entry, looked up): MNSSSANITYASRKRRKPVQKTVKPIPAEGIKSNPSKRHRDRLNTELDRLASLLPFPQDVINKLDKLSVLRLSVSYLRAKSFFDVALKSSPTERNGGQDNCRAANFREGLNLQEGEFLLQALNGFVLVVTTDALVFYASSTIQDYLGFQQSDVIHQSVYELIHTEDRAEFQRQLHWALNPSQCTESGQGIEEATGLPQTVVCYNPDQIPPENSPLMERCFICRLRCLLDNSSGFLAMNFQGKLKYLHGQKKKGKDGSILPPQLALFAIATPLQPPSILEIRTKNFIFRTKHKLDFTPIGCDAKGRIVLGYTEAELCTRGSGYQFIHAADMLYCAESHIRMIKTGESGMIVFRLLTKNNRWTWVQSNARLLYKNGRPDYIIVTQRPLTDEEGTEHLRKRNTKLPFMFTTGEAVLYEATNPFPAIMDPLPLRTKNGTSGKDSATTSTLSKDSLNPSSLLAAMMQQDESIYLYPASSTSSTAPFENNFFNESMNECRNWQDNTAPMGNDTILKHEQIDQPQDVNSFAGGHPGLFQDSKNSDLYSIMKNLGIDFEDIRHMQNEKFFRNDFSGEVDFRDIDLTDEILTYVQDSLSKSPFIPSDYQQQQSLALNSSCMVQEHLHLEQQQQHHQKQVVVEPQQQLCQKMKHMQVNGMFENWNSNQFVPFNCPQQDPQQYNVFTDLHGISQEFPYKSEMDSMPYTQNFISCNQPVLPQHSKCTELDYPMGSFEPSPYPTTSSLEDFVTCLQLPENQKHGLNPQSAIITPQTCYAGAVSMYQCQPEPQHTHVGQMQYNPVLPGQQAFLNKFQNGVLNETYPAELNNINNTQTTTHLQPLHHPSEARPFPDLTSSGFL
Outline: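 Steps: seed HepG2-AhR-luc cells; allow 5 h at 37C; pin-transfer test compound or vehicle; incubate 24 h at 37C; add viability dye (30 min, 37C) and read fluorescence; add luciferase substrate (30 min, RT) and read luminescence.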

[3] = qHTS assay to identify small molecule that activate the aryl hydrocarbon receptor (AhR) signaling pathway - cell viability counter screen (AID 743086);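 also: HepG2 liver cells carrying the AhR DRE luciferase reporter; series mostly up to about 70 µM; nearly all actives have a fitted effect of over 45% in size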
Outline: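 Cytotoxicity counter screen: CellTiter-Fluor signal (30 min, 37 C) in 4000 HepG2 cells/well carrying the DRE-luciferase reporter, following 24 h compound exposure at 37 C.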

[4] = target: Peroxisome proliferator-activated receptor gamma (Homo sapiens) (UniProt P37231); experiment: qHTS assay to identify small molecule agonists of the peroxisome proliferator-activated receptor gamma (PPARg) signaling pathway (AID 743094; active = well fitted activation curve with a large enough effect in the signal ratio in the repeat runs, not every such curve was filed as active; the % refers to the signal ratio)
Sequence of Peroxisome proliferator-activated receptor gamma (Homo sapiens) (P37231 whole entry, looked up): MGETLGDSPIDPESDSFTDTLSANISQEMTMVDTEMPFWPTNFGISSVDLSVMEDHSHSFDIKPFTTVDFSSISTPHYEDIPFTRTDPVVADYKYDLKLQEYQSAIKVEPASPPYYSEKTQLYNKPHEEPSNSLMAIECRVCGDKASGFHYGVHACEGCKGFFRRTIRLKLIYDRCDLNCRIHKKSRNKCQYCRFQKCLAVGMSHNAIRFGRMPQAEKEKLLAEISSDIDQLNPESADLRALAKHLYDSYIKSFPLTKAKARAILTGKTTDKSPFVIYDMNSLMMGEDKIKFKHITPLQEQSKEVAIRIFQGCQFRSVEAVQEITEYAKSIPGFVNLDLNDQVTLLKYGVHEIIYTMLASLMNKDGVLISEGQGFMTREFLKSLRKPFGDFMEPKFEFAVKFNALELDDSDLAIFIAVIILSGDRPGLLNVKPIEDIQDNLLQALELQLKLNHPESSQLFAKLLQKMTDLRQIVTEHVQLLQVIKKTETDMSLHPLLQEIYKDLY
Outline: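 Following 5 h plating at 37C, PPARg-bla HEK293H cells receive compound or DMSO for 17 h; fluorescence intensity is recorded after LiveBLAzer B/G loading for 1 h at room temperature.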

[5] = qHTS assay to identify small molecule antagonists of the peroxisome proliferator-activated receptor gamma (PPARg) signaling pathway - cell viability counter screen (AID 743194); also: nearly all actives have a fitted effect of over 55% in size
Outline: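 Viability was measured as CellTiter-Glo luminescence in GeneBLAzer PPARg UAS-bla HEK293H cells. These cells had been exposed 17 h at 37 C to compounds together with rosiglitazone at 50 nM final, with the beta-lactamase readout taken in the same wells.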

[6] = qHTS assay for small molecule agonists of the antioxidant response element (ARE) signaling pathway (AID 743202; active = well fitted activation curve with a large enough effect in the signal ratio in the repeat runs, not every such curve was filed as active; the % refers to the signal ratio)
Outline: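 An ARE-responsive beta-lactamase gene stably integrated in HepG2 cells serves as reporter. After 5 h plating and 16 h compound incubation at 37 C, fluorescence of the B/G FRET substrate was measured.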

[7] = qHTS assay for small molecule agonists of the antioxidant response element (ARE) signaling pathway - cell viability counter screen (AID 743203; calls by dose curve; also: nearly all actives have a fitted effect of over 55% in size)
Outline: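 Compounds in DMSO were pinned onto ARE-bla HepG2 cells plated 5 hrs earlier at 2,000 cells/well. Sixteen hours later at 37C/5% CO2, CellTiter-Glo was added and luminescence measured after 30 min at room temperature.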

[8] = qHTS assay for small molecule activators of the heat shock response signaling pathway - cell viability counter screen (AID 743209); also: nearly all actives have a fitted effect of over 50% in size
Outline: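 Counter screen for cytotoxicity in HeLa HSE-bla reporter cells. Treatment was 5 h at 37 C; viability was detected by luminescent ATP assay (CellTiter-Glo) in the same wells as the beta-lactamase read.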

[9] = qHTS assay for small molecule activators of the heat shock response signaling pathway (AID 743210; active = well fitted activation curve with a large enough effect in the signal ratio in the repeat runs, with a control signal flat, not every such curve was filed as active; the % refers to the signal ratio;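 also: HeLa cells with beta-lactamase reporter driven by heat shock elements; series mostly up to about 63 µM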)
Outline: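 In HSE-bla HeLa cells, 5 h compound incubation (37 C) precedes addition of LiveBLAzer B/G substrate; after 2.5 h at room temperature, fluorescence intensity indicates reporter induction.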

[10] = qHTS assay to identify small molecule agonists of the peroxisome proliferator-activated receptor delta (PPARd) signaling pathway - cell viability counter screen (AID 743211); also: nearly all actives have a fitted effect of over 55% in size
Outline: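 Viability of GeneBLAzer PPARd UAS-bla HEK293H cells was assessed after 17 h compound incubation at 37C, using CellTiter-Glo reagent added after the reporter read and luminescence recorded 30 min later.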

[11] = target: Peroxisome proliferator-activated receptor delta (Homo sapiens) (UniProt Q03181); experiment: qHTS assay to identify small molecule agonists of the peroxisome proliferator-activated receptor delta (PPARd) signaling pathway (AID 743212; calls by dose curve)
Sequence of Peroxisome proliferator-activated receptor delta (Homo sapiens) (Q03181 whole entry, looked up): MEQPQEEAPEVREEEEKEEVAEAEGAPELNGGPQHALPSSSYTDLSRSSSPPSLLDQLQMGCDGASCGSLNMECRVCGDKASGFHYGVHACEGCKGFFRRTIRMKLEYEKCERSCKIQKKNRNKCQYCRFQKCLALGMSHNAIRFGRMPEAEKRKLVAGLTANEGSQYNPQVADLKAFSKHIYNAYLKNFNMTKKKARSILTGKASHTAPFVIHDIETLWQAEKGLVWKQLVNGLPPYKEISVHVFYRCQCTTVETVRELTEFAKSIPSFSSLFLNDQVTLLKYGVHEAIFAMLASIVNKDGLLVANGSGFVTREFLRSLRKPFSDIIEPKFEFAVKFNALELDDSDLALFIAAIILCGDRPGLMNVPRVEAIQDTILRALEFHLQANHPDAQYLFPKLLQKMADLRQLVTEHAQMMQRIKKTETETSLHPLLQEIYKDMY
Outline: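 HEK293H UAS-bla reporter cells, human PPARd system; compounds delivered in DMSO after 5 h plating, then at 37 C. Beta-lactamase FRET read, 2 h RT substrate step.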

[12] = qHTS assay to identify small molecule antagonists of the peroxisome proliferator-activated receptor delta (PPARd) signaling pathway - cell viability counter screen (AID 743213); also: nearly all actives have a fitted effect of over 50% in size
Outline: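 Same-well viability: cells pre-incubated 5 h, dosed with compound plus 300 nM L165041, kept 17 h at 37 C, FRET substrate 2 h RT, then CellTiter-Glo 30 min RT and luminescence.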

[13] = target: Peroxisome proliferator-activated receptor delta (Homo sapiens) (UniProt Q03181); experiment: qHTS assay to identify small molecule antagonists of the peroxisome proliferator-activated receptor delta (PPARd) signaling pathway (AID 743215; active = well fitted inhibition curve with a large enough effect in the signal ratio in the repeat runs, not every such curve was filed as active; the % refers to the signal ratio;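 also: cells stimulated with agonist L165041 at 300 nM final during compound exposure; series mostly up to about 62 µM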)
Outline: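 With L165041 present at 300 nM final, compounds were incubated 17 h at 37 C on PPARd UAS-bla HEK293H cells. A FRET-based beta-lactamase substrate was then applied for 2 h at room temperature and fluorescence intensity recorded.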

[14] = target: Bile acid receptor (Homo sapiens) (UniProt Q96RI1); experiment: qHTS assay to identify small molecule antagonists of the farnesoid-X-receptor (FXR) signaling pathway (AID 743217; active = well fitted inhibition curve with a large enough effect in the signal ratio in the repeat runs, not every such curve was filed as active; the % refers to the signal ratio)
Sequence of Bile acid receptor (Homo sapiens) (Q96RI1 whole entry, looked up): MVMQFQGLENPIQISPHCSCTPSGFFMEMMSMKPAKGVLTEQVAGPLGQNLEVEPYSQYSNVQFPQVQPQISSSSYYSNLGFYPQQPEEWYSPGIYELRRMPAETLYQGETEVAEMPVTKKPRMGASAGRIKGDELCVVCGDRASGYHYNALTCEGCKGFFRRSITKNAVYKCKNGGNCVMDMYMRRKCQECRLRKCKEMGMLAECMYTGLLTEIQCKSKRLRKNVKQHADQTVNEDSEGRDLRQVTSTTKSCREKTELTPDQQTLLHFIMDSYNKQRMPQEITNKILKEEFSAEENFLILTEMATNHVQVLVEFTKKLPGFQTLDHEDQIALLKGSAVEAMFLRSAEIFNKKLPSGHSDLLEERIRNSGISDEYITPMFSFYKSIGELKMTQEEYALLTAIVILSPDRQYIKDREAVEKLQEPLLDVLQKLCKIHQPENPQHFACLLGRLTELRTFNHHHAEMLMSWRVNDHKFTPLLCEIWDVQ
Outline: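 In this cell-based antagonist screen, inhibition of CDCA-driven (50 uM final) UAS-beta-lactamase expression in HEK 293T cells was measured by FRET fluorescence following 16 h compound exposure at 37 °C.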

[15] = qHTS assay to identify small molecule agonists of the farnesoid-X-receptor (FXR) signaling pathway - cell viability counter screen (AID 743218); also: nearly all actives have a fitted effect of over 45% in size
Outline: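 After 16 h at 37 C with test compounds, FXR-bla HEK 293T cells were given LiveBLAzer B/G substrate for 2 h at RT and then CellTiter-Glo; luminescence was taken after 30 min.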

[16] = target: Bile acid receptor (Homo sapiens) (UniProt Q96RI1); experiment: qHTS assay to identify small molecule agonists of the farnesoid-X-receptor (FXR) signaling pathway (AID 743220; active = well fitted activation curve with a large enough effect in the signal ratio in the repeat runs, not every such curve was filed as active; the % refers to the signal ratio)
Outline: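 Beta-lactamase reporter under UAS control in GeneBLAzer FXR HEK 293T cells (5000/well) measured with LiveBLAzer FRET substrate after 2 h at room temperature. Compound exposure lasted 16 h at 37C.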

[17] = qHTS assay to identify small molecule antagonists of the farnesoid-X-receptor (FXR) signaling pathway - cell viability counter screen (AID 743221; active = well fitted cell-killing curve with a large enough effect in the repeat runs, not every such curve was filed as active; also: nearly all actives have a fitted effect of over 50% in size)
Outline: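 Quantitative HTS of the Tox21 10K library run in parallel with the beta-lactamase reporter read. HEK 293T cells carrying a UAS-driven bla reporter got compound and 50 uM CDCA (final) for 16 h; ATP-based luminescence followed.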

[18] = target: Vitamin D3 receptor (Homo sapiens) (UniProt P11473); experiment: qHTS assay to identify small molecule agonists of the vitamin D receptor (VDR) signaling pathway (AID 743222; calls by dose curve)
Sequence of Vitamin D3 receptor (Homo sapiens) (P11473 whole entry, looked up): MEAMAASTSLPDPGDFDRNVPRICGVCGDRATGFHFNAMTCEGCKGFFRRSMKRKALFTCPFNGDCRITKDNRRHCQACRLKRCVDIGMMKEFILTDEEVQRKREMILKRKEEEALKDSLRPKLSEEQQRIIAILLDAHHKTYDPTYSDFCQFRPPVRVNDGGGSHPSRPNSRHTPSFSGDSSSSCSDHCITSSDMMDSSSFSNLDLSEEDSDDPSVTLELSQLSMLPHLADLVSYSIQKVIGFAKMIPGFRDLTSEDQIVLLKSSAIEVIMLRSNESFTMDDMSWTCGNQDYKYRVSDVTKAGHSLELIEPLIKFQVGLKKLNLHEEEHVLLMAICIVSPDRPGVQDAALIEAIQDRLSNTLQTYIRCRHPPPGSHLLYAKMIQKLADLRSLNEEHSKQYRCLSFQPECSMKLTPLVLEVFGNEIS
Outline: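 VDR-bla cells were seeded, left 4 h, treated with compounds in DMSO for 16 h, incubated 2 h at RT with B/G FRET substrate, and read for fluorescence.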

[19] = target: Vitamin D3 receptor (Homo sapiens) (UniProt P11473); experiment: qHTS assay to identify small molecule antagonists of the vitamin D receptor (VDR) signaling pathway (AID 743223; active = well fitted inhibition curve with a large enough effect in the signal ratio in the repeat runs, not every such curve was filed as active; the % refers to the signal ratio)
Outline: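 Fluorescence from LiveBLAzer B/G FRET substrate, read after 2 h at room temperature, reflects beta-lactamase reporter activity in VDR-bla cells treated 16 h at 37C with compounds and agonist 1alpha,25-dihydroxyvitamin D3 (3 nM final).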

[20] = target: Peroxisome proliferator-activated receptor gamma (Homo sapiens) (UniProt P37231); experiment: qHTS assay to identify small molecule antagonists of the peroxisome proliferator-activated receptor gamma (PPARg) signaling pathway (AID 743191; calls by dose curve; also: series mostly up to about 63 µM; nearly all actives have a fitted effect of over 30% in size)
Outline: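 Beta-lactamase reporter under UAS control in HEK293H PPARg-bla cells; compound treatment 17 h at 37C. Read-out: fluorescence intensity after 1 h room-temperature incubation with LiveBLAzer B/G FRET substrate.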

Measured: Potency

CCCCCCCCCOC(=O)c1ccccc1C(=O)OCCCCCCCCC
not listed: [20]
inactive: all other assays above

Cc1ccc(C(C)NC(=O)[C@@H](NC(=O)OC(C)C)C(C)C)cc1 (stereo partly drawn)
not listed: [13] | [18] | [19] | [20]
inactive: all other assays above

CN(C)C(C)(C)CO
not listed: [15] | [20]
inactive: all other assays above

OCC1CCC(CO)CC1 (stereo not drawn)
not listed: [15] | [20]
inactive: all other assays above

O=C(Cn1ccnc1[N+](=O)[O-])NCc1ccccc1
not listed: [17] | [18] | [19] | [20]
inactive: all other assays above

CC(CO)(CO)CO
not listed: [13] | [14] | [16] | [20]
inactive: all other assays above

CC(C)(C)NC[C@H](O)COc1cccc2c1CCCC2=O
not listed: [7] | [9] | [11] | [13] | [14] | [16]
inactive: all other assays above

CCC(C)C(C)=O (stereo not drawn)
not listed: [13] | [14] | [16] | [20]
inactive: all other assays above
